# Measurements taken from the supplement of paper PMC10981050.
# Several values for one entry are separate records, joined by “and”; a condition that tells them apart may be missing. Identical values can stand only once. Counter-ions that a name gives are not always drawn.
# Tests used:
# Assay in all cases: cell viability relative to vehicle control; higher = less cytotoxic
# Details in all cases: 10 µM
# K562 = test system: K562
# Procedure, shortened: (§1)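 CRISPR-edited mutant clones and isogenic wild-type clones from four leukaemia lines were screened against Selleck bioactive, kinase and epigenetic probe libraries, with identity-inconsistent compounds excluded. Each compound was acoustically dispensed at a single 10 µM dose into 384-well plates holding 2000 cells in 50 µL medium per well. After 48 h the supernatant was removed and CellTiter-Glo luminescence was read. Viability was expressed as percent of the on-plate vehicle control and analysed in Genedata Screener.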
# MARIMO = test system: MARIMO
# Procedure, shortened: as §1
# MOLM14 = test system: MOLM14
# Procedure, shortened: as §1
# OCI-AML2 = test system: OCI-AML2
# Procedure, shortened: as §1
Structure (SMILES),cell viability (K562; SRSF2 genotype: SRSF2 P95H/wt),cell viability (K562; SRSF2 genotype: SRSF2 wt/wt) [%],cell viability (MARIMO; SRSF2 genotype: SRSF2 P95H/wt) [%],cell viability (MARIMO; SRSF2 genotype: SRSF2 wt/wt) [%],cell viability (MOLM14; SRSF2 genotype: SRSF2 P95H/wt) [%],cell viability (MOLM14; SRSF2 genotype: SRSF2 wt/wt) [%],cell viability (OCI-AML2; SRSF2 genotype: P95H/wt) [%],cell viability (OCI-AML2; SRSF2 genotype: wt/wt) [%]
O=C(O)c1ccc(O)cc1 [4-Hydroxybenzoic acid],93.3% and 100%,98.8,93.4,97.5,98.4,99.5,87,102
CC(C)(C)C(=O)N1N=CC[C@H]1c1ccccc1,101% and 98.4%,104,107,108,95.5,103,97.2,103
O=C1C[C@@H](c2ccc(O[C@@H]3O[C@H](CO)[C@@H](O)[C@H](O)[C@H]3O)cc2)Oc2cc(O)ccc21 [Liquiritin],92.3% and 81.1%,83.8,83.3,90.1,86.4,89,96.5,91.4
N#Cc1ccc2ncnc(NCCc3ccccc3)c2c1 [Senexin A],85% and 87.1%,92.4,91.8,94,77.1,95.1,58.2,63
CCOc1cc(C(C)(C)C)ccc1C1=N[C@@](C)(c2ccc(Cl)cc2)[C@@](C)(c2ccc(Cl)cc2)N1C(=O)N1CCN(CCCS(C)(=O)=O)CC1,80.8% and 82.7%,79.8,91.2,107,0.32,0.35,0.58,13.8
O=C(O)C1=C(CSc2nnnn2CS(=O)(=O)O)CS[C@@H]2[C@H](NC(=O)[C@H](O)c3ccccc3)C(=O)N12 [Cefonicid sodium],103%,102,97.2,108,96.3,105,103,113
CC=C1C(=O)C[C@H]2[C@@H]3CCC4=CC(=O)CC[C@]4(C)[C@H]3CC[C@]12C [Guggulsterone E&Z],76% and 84.7%,79.3,61.7,72.3,80.4,89.3,71.8,76.7
Nc1ccc(Cl)cc1C(=O)C(F)(F)F [4-Chloro-2-(trifluoroacetyl)aniline hydrochl],106% and 98.3%,112,101,99.5,105,109,105,115
CC(=O)O[C@]1(C)CC[C@@]23C[C@H]1C(C)(C)[C@@H]2CC[C@H]3C [Cedryl acetate],102% and 105%,104,103,117,101,106,112,110
CN1CCc2cc(Nc3ncc(C4CC4)c(NCCCNC(=O)C4CCC4)n3)ccc2C1,34.8% and 33.1%,55.2,3.21,1.31,0.63,0.39,1.22,4.15
CNC[C@H](O)c1cccc(O)c1 [Phenylephrine hydrochloride],103% and 114%,109,104,104,101,109,106,103
C[C@H]1CNCCCN1S(=O)(=O)c1cccc2cncc(F)c12 [Ripasudil (K-115)],104% and 103%,108,101,106,74.7,101,76.7,82.9
Cc1cc(Nc2nc(N[C@@H](C)c3ccc(F)cc3)c(C#N)cc2F)n[nH]1,53.7% and 73%,75.5,30.6,33.4,1.75,3.5,6.13,15.8
C=C1CCC[C@]2(C)Cc3occ(C)c3C[C@@H]12 [Atractylon],104% and 98.2%,97.5,98.4,99,103,99.3,95,98
O=C(Nc1ncc(SCCN2CCCC2)s1)[C@]1(c2ccc(S(=O)(=O)C3CC3)cc2)C[C@H]1C1CCCCC1,0.72% and 0.66%,0.58,2.32,11.5,0.59,0.51,0.46,0.55
COc1ccc([C@@H]2Sc3ccccc3N(CCN(C)C)C(=O)[C@@H]2OC(C)=O)cc1 [Diltiazem HCl],99.8% and 95.7%,91.9,98,98.1,99.3,98.7,94.1,99.1
CC(COc1ccccc1Cc1ccccc1)N1CCCCC1 (stereo not drawn) [Benproperine phosphate],82.8% and 87.2%,91.3,70.4,78.5,82.5,88.2,93.7,84.7
NC(=O)c1nc(F)cnc1O [Favipiravir (T-705)],98.6% and 95.8%,95.8,91.7,92.5,89.8,94.8,100,93.2
Cn1cc(-c2[nH]c3cc(NC(=O)[C@H](N)C4CCCCC4)cc4c3c2C=NNC4=O)cn1,2.84% and 6.35%,4.41,32.7,26.9,0.83,0.37,5.09,8.02
CCC(=O)O[C@@H]1CC(=O)O[C@H](C)C/C=C/C=C/[C@H](O)[C@H](C)C[C@H](CC=O)[C@H](O[C@@H]2O[C@H](C)[C@@H](O[C@H]3C[C@@](C)(O)[C@@H](OC(=O)CC)[C@H](C)O3)[C@H](N(C)C)[C@H]2O)[C@H]1OC [Midecamycin],84.3% and 87.1%,89.5,89.3,102,93.3,93.7,96.2,97.4
Nc1ccc2ncnc(NCCc3ccc(Oc4ccccc4)cc3)c2c1,68.5% and 56.3%,67.6,62.7,58.3,69.8,63.6,52.3,51.5
